According to the supplement of paper PMC8728848:
Many of the other results were omitted from the sample, so the strongest signals are more common in it than they were.

Experiments:
Assay in all cases: glycan array binding signal (z-score within array); higher = stronger binding
Settings in all cases: glycan notation: IUPAC condensed, linker removed; mutation: K176L
[1] = target: Fuc(a1-2)Gal(b1-4)GlcNAc(b1-3)Gal(b1-4)GlcNAc
Summary of the method: (§1)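 Glycan array data were curated from 3228 arrays in the Consortium for Functional Glycomics database and kept only where the protein sequence was available. Glycan names were converted to IUPAC-condensed notation, and columns mapping to the same glycan were averaged. The binding signal is a within-array Z-score, averaged across arrays of the same protein sequence at different concentrations or buffers and across linkers. Negative Z-scores can be read as non-binding.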

[2] = target: Fuc(a1-2)Gal(b1-4)GlcNAc(b1-3)Gal(b1-4)GlcNAc(b1-3)Gal(b1-4)GlcNAc
Summary of the method: as §1

[3] = target: Fuc(a1-2)[Gal(a1-3)]Gal(b1-3)GlcNAc(b1-2)Man(a1-3)[Fuc(a1-2)[Gal(a1-3)]Gal(b1-3)GlcNAc(b1-2)Man(a1-6)]Man(b1-4)GlcNAc(b1-4)GlcNAc
Summary of the method: as §1

[4] = target: Fuc(a1-2)[Gal(a1-3)]Gal(b1-4)GlcNAc(b1-2)Man(a1-3)[Fuc(a1-2)[Gal(a1-3)]Gal(b1-4)GlcNAc(b1-2)Man(a1-6)]Man(b1-4)GlcNAc(b1-4)GlcNAc
Summary of the method: as §1

[5] = target: Fuc(a1-2)[GalNAc(a1-3)]Gal(b1-4)GlcNAc
Summary of the method: as §1

[6] = target: Fuc(a1-2)[GalNAc(a1-3)]Gal(b1-4)GlcNAc(b1-3)Gal(b1-4)GlcNAc(b1-3)Gal(b1-4)GlcNAc
Summary of the method: as §1

[7] = target: Fuc(a1-3)[Gal(b1-4)]GlcNAc
Summary of the method: as §1

[8] = target: Fuc(a1-3)[GalNAc(b1-4)]GlcNAc
Summary of the method: as §1

[9] = target: Gal(a1-4)Gal(b1-3)GlcNAc(b1-2)Man(a1-3)[Gal(a1-4)Gal(b1-3)GlcNAc(b1-2)Man(a1-6)]Man(b1-4)GlcNAc(b1-4)GlcNAc
Summary of the method: as §1

Gal(a1-4)Gal(b1-4)Glc = target: Gal(a1-4)Gal(b1-4)Glc
Summary of the method: as §1

Gal(b1-3)GalNAc = target: Gal(b1-3)GalNAc
Summary of the method: as §1

[10] = target: Gal(b1-3)GalNAc(b1-3)Gal(a1-4)Gal(b1-4)Glc
Summary of the method: as §1

[11] = target: Gal(b1-3)GlcNAc(b1-3)Gal(b1-4)GlcNAc(b1-6)[Gal(b1-3)GlcNAc(b1-3)]Gal(b1-4)Glc
Summary of the method: as §1

[12] = target: Gal(b1-3)[Fuc(a1-4)]GlcNAc(b1-3)Gal(b1-4)[Fuc(a1-3)]GlcNAc
Summary of the method: as §1

[13] = target: Gal(b1-3)[GlcNAc(b1-6)]GalNAc
Summary of the method: as §1

[14] = target: Gal(b1-4)GalNAc(b1-3)[Fuc(a1-2)]Gal(b1-4)GlcNAc
Summary of the method: as §1

[15] = target: Gal(b1-4)GlcNAc(b1-2)Man(a1-6)[Man(a1-3)]Man(b1-4)GlcNAc(b1-4)GlcNAc
Summary of the method: as §1

[16] = target: Gal(b1-4)GlcNAc(b1-3)Gal(b1-4)Glc
Summary of the method: as §1

[17] = target: Gal(b1-4)GlcNAc(b1-3)Gal(b1-4)GlcNAc(b1-3)Gal(b1-4)GlcNAc
Summary of the method: as §1

[18] = target: Gal(b1-4)GlcNAc(b1-3)[Gal(b1-4)GlcNAc(b1-6)]GalNAc
Summary of the method: as §1

[19] = target: Gal(b1-4)GlcNAc(b1-6)[Gal(b1-3)]GalNAc
Summary of the method: as §1

Gal3S6S(b1-4)GlcNAc6S = target: Gal3S6S(b1-4)GlcNAc6S
Summary of the method: as §1

Gal6S(b1-4)Glc = target: Gal6S(b1-4)Glc
Summary of the method: as §1

GalNAc(a1-3)GalNAc = target: GalNAc(a1-3)GalNAc
Summary of the method: as §1

[20] = target: GlcNAc(a1-4)Gal(b1-3)GlcNAc
Summary of the method: as §1

[21] = target: GlcNAc(a1-4)Gal(b1-4)GlcNAc(b1-3)Gal(b1-4)GlcNAc(b1-3)Gal(b1-4)GlcNAc
Summary of the method: as §1

GlcNAc(b1-3)Gal(b1-4)Glc = target: GlcNAc(b1-3)Gal(b1-4)Glc
Summary of the method: as §1

[22] = target: Kdn(a2-3)Gal(b1-4)[Fuc(a1-3)]GlcNAc
Summary of the method: as §1

Man(a1-2)Man(a1-3)Man = target: Man(a1-2)Man(a1-3)Man
Summary of the method: as §1

[23] = target: Man(a1-2)Man(a1-6)[Man(a1-3)]Man(a1-6)[Man(a1-2)Man(a1-2)Man(a1-3)]Man(b1-4)GlcNAc(b1-4)GlcNAc
Summary of the method: as §1

[24] = target: Neu5Ac(a2-3)Gal(b1-3)GalNAc
Summary of the method: as §1

[25] = target: Neu5Ac(a2-3)Gal(b1-3)GlcNAc(b1-3)Gal(b1-4)GlcNAc
Summary of the method: as §1

[26] = target: Neu5Ac(a2-6)Gal(b1-4)GlcNAc(b1-2)Man(a1-3)[Gal(b1-4)GlcNAc(b1-2)Man(a1-6)]Man(b1-4)GlcNAc(b1-4)GlcNAc
Summary of the method: as §1

[27] = target: Neu5Gc(a2-3)Gal(b1-3)[Fuc(a1-4)]GlcNAc
Summary of the method: as §1

B1: Gal 3 (Homo sapiens), P17931 (protein)
chain: MADNFSLHDALSGSGNPNPQGWPGAWGNQPAGAGGYPGASYPGAYPGQAPPGAYPGQAPPGAYHGAPGAYPGAPAPGVYPGPPSGPGAYPSSGQPSAPGAYPATGPYGAPAGPLIVPYNLPLPGGVVPRMLITILGTVKPNANILDFQRGNDVAFHFNPRFNENNRRVIVCNTLLDNNWGREERQSVFPFESGKPFKIQVLVEPDHFKVAVNDAHLLQYNHRVKKLNEISKLGISGDIDLTSASYTMI
[1]
  glycan array binding signal (z-score): 5.06
[2]
  glycan array binding signal (z-score): 5.51
[3]
  glycan array binding signal (z-score): 5.21
[4]
  glycan array binding signal (z-score): 7.87
[5]
  glycan array binding signal (z-score): 0.393
[6]
  glycan array binding signal (z-score): 5.28
[7]
  glycan array binding signal (z-score): -0.265
[8]
  glycan array binding signal (z-score): -0.262
[9]
  glycan array binding signal (z-score): -0.258
Gal(a1-4)Gal(b1-4)Glc
  glycan array binding signal (z-score): -0.267
Gal(b1-3)GalNAc
  glycan array binding signal (z-score): -0.269
[10]
  glycan array binding signal (z-score): -0.262
[11]
  glycan array binding signal (z-score): 0.682
[12]
  glycan array binding signal (z-score): -0.273
[13]
  glycan array binding signal (z-score): -0.27
[14]
  glycan array binding signal (z-score): -0.267
[15]
  glycan array binding signal (z-score): -0.271
[16]
  glycan array binding signal (z-score): 1.53
[17]
  glycan array binding signal (z-score): 5.22
[18]
  glycan array binding signal (z-score): -0.256
[19]
  glycan array binding signal (z-score): -0.268
Gal3S6S(b1-4)GlcNAc6S
  glycan array binding signal (z-score): -0.261
Gal6S(b1-4)Glc
  glycan array binding signal (z-score): -0.27
GalNAc(a1-3)GalNAc
  glycan array binding signal (z-score): -0.27
[20]
  glycan array binding signal (z-score): -0.259
[21]
  glycan array binding signal (z-score): 5.87
GlcNAc(b1-3)Gal(b1-4)Glc
  glycan array binding signal (z-score): -0.271
[22]
  glycan array binding signal (z-score): -0.27
Man(a1-2)Man(a1-3)Man
  glycan array binding signal (z-score): -0.268
[23]
  glycan array binding signal (z-score): -0.263
[24]
  glycan array binding signal (z-score): -0.269
[25]
  glycan array binding signal (z-score): 0.372
[26]
  glycan array binding signal (z-score): -0.267
[27]
  glycan array binding signal (z-score): -0.272
